# Article PMC7819943, “Rice protein-binding microarrays: a tool to detect cis-acting elements near promoter regions in rice”
# In all, about 39,000 sequences were measured (“fluorescence intensity (a.u.)”: median about 4,300, highest 2% from about 39,000 on). The list comes from a sample in which the highest values are over-represented; it also holds similar and randomly drawn sequences.
# Biological target: T1, OsSMF1 (Oryza sativa, UniProt Q6ZLB0 1-436)
# T1 sequence: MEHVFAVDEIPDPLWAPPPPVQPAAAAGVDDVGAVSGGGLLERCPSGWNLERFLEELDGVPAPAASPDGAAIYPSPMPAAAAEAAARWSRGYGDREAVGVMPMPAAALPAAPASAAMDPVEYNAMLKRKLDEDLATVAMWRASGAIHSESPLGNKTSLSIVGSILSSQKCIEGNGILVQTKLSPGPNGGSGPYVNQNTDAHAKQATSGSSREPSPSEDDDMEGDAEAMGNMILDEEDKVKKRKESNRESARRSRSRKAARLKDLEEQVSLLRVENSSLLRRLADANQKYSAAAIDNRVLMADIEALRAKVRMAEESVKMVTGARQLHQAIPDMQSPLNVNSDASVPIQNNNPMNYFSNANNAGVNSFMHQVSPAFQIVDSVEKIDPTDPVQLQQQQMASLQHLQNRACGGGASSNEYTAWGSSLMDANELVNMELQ
# Assay: protein-binding microarray (RPBM); PBS, 2% BSA, 51.3 ng/ul salmon testes DNA, 50 uM zinc acetate, 200 nM TF, 25 C, 1 h; high values mean tight binding
# Details: protein: recombinant; tags: N-terminal polyhistidine and DsRed monomer fusion (pET32a); chain copies: 2; label: CyDye5-dUTP incorporated in the synthesized complementary strand; 3' TTTTT single-stranded linker to array surface; dsDNA, one strand shown
# In short: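 Polyhistidine-tagged DsRed fusions of transcription factors, joined at the N-terminus, were expressed in E. coli BL21-CodonPlus and isolated on Ni–NTA. They were incubated at 200 nM for 1 h at 25 °C on a custom Agilent array, double-stranded and BSA-blocked, in PBS with 2% BSA, salmon testes DNA and 50 µM zinc acetate. The binding signal is per-feature fluorescence intensity (arbitrary units) read on an Axon 4000B scanner after washing.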
row,Sequence,binding signal
1,ATTTTATTATTCTTGCAGATCAAATTGCCACGTAAGCGTCCGGAGTCACCTAGTGCAG,47800 fluorescence intensity (a.u.)
2,GATCCAACACGTGTCCCCTACCCACGACACGTGGCAACCCCGGAGTCACCTAGTGCAG,36500 fluorescence intensity (a.u.)
3,ATTTGGTATGACTTGGCTTCAAACCAAGATGGTCCGGAGTCGGAGTCACCTAGTGCAG,5390 fluorescence intensity (a.u.)
4,CCGAGTCAATACTGCCACGTAGCGCGCCACGTCAGCGAAACGGAGTCACCTAGTGCAG,26300 fluorescence intensity (a.u.)
5,TTTGTGCGTGTTACGAGTGACTTGCGTTTATATCCTGCTTCGGAGTCACCTAGTGCAG,6490 fluorescence intensity (a.u.)
6,CTAATATGGATAGATTGAAACATCAAGGACTAAACTGAGCCGGAGTCACCTAGTGCAG,3460 fluorescence intensity (a.u.)
7,TCCATACATTATTGACGTAATCATAAATATACATCCATGTCGGAGTCACCTAGTGCAG,3360 fluorescence intensity (a.u.)
8,GTTAACAGTAAGTTATTCTTTGAACTCCATATATTTGTTCCGGAGTCACCTAGTGCAG,3440 fluorescence intensity (a.u.)
9,GTCCCCTGTTGCACTTAGATATTTAACTTTGTTAAGGATTCGGAGTCACCTAGTGCAG,4820 fluorescence intensity (a.u.)
10,AGTAGTAGGGCGCGACACGCGTGTACGTTGCGATAGATGTCGGAGTCACCTAGTGCAG,3330 fluorescence intensity (a.u.)
11,GTATTGGAGCTCTACAGTTCGGTCTACTCCTCTCTGTTGCCGGAGTCACCTAGTGCAG,27500 fluorescence intensity (a.u.)
12,CTCGATCACACACGGTGTCACAGTCACAGGTGCATTGACGCGGAGTCACCTAGTGCAG,7140 fluorescence intensity (a.u.)
13,GACCCAAATGTCATAGAGACACGACGGTTCACATGTCATACGGAGTCACCTAGTGCAG,3900 fluorescence intensity (a.u.)
14,GCCCACAAGCGCTCGGCTCGAAACGCCACGTCACCACGCTCGGAGTCACCTAGTGCAG,43800 fluorescence intensity (a.u.)
15,GCCACACCTCCCATTCCTTAGCCAAACACTCGCACTACTCCGGAGTCACCTAGTGCAG,3200 fluorescence intensity (a.u.)
16,CGTGCACGTGTTCACCGGAGGTGCTCGTCAGCAAAGCAGGCGGAGTCACCTAGTGCAG,6000 fluorescence intensity (a.u.)
17,GAGAGTCGCCTTGTCAACATATGGCAGATGCAGCTGGTGCCGGAGTCACCTAGTGCAG,61100 fluorescence intensity (a.u.)
18,GATCAACCTTATTTCTGCAAGCAAATCAAAGAAACAAGCACGGAGTCACCTAGTGCAG,41700 fluorescence intensity (a.u.)
19,TTTGACTCCGATTTTATCCGACGTGGCAGCTGACTCAGCGCGGAGTCACCTAGTGCAG,25300 fluorescence intensity (a.u.)
20,ACACAGCCACGCCCGTACGCAGCTACGTACGCACGCATCACGGAGTCACCTAGTGCAG,5670 fluorescence intensity (a.u.)
21,GCAGCCACGACGCCCGCCAATGCTGCCGCCGCCATCGATGCGGAGTCACCTAGTGCAG,5300 fluorescence intensity (a.u.)
22,AGCAGCGGGCTACAGATTTATAGCCAGCTGTAGCACGGATCGGAGTCACCTAGTGCAG,33200 fluorescence intensity (a.u.)
23,TCGGCATGGGCGGTGGCGCTGGCGCGTCCTCCGATCCCGTCGGAGTCACCTAGTGCAG,19900 fluorescence intensity (a.u.)

row,Sequence,binding signal
1,ACATCATGCCACATGCTTCCAAGAAGGATCCCATAGATGTCGGAGTCACCTAGTGCAG,4220 fluorescence intensity (a.u.)
2,CTCCGCAGTCGTAGGCCCACGCGAACCATTCCGTGTGCAACGGAGTCACCTAGTGCAG,52000 fluorescence intensity (a.u.)
3,ACACTATGATTATAATATATTTACATGTGTGAATTGTTTACGGAGTCACCTAGTGCAG,3640 fluorescence intensity (a.u.)
4,CATAATATGGTAGTGTTGTTTCTCATGCAAGTATTGGCGTCGGAGTCACCTAGTGCAG,3160 fluorescence intensity (a.u.)
5,CTCCGATGGAAGCCACGTCCTGTCCAATTCCCAAACTAACCGGAGTCACCTAGTGCAG,4220 fluorescence intensity (a.u.)
6,GCCGCTACAAACCGTGGGCAAGACGTGTCGCCATGGGAGCCGGAGTCACCTAGTGCAG,4560 fluorescence intensity (a.u.)
7,CAATTATCCGCAACGTATGGCTAGCTCAACCCTACTGTAACGGAGTCACCTAGTGCAG,3270 fluorescence intensity (a.u.)
8,AGCTGGACAAGATCGGAATAGTAGGCCAGGCCCAAAGCAACGGAGTCACCTAGTGCAG,49400 fluorescence intensity (a.u.)
9,TTCATAGAGAGGGCCGGCAACGGCCTAGGCACGCTGGTGTCGGAGTCACCTAGTGCAG,34700 fluorescence intensity (a.u.)
10,GTATATATACACGTATACAAAGTTTATATATGACGTATACCGGAGTCACCTAGTGCAG,6040 fluorescence intensity (a.u.)
11,TGAATCTATACACTCTTCTATTCAGATTCGTTGTACTATGCGGAGTCACCTAGTGCAG,3870 fluorescence intensity (a.u.)
12,AGCGACGAGTAAACAAAGCGCGGCGTAGCATGTGATGTGGCGGAGTCACCTAGTGCAG,4440 fluorescence intensity (a.u.)
13,ATTTCATCCTTATTAGGGCCTATTTGGAGCATTGGCAGGGCGGAGTCACCTAGTGCAG,3750 fluorescence intensity (a.u.)
14,ACCCAACGGTGATGATGTCAGCTGACGTGGCGCCCCGGAGCGGAGTCACCTAGTGCAG,40500 fluorescence intensity (a.u.)
15,TAAACTCTTTCTGTGAGTCAGCACAATAGCCCATCGTGCCCGGAGTCACCTAGTGCAG,18700 fluorescence intensity (a.u.)
16,TCGCAACAACAAGAATGATGATGGCATGACGAAAATGCTACGGAGTCACCTAGTGCAG,3570 fluorescence intensity (a.u.)
17,ACGGATTCCTGTTAATAGAGTGTTTCCGTAATATGTGGCACGGAGTCACCTAGTGCAG,3820 fluorescence intensity (a.u.)
18,GCCGCGCCGCGCCGTGGCGTGGCGTGGCGTGGCGCGGCCACGGAGTCACCTAGTGCAG,6530 fluorescence intensity (a.u.)
19,AACATGAAAGCTCAAGAGCTCGTGCTGACGGCTGAGAATCCGGAGTCACCTAGTGCAG,3150 fluorescence intensity (a.u.)
20,AACACCAATCACCACGTACGCCGACCAACCCCATCCACCCCGGAGTCACCTAGTGCAG,6870 fluorescence intensity (a.u.)
21,TGCGCGTCCTGCTCGCCGCTGCCCTCGCTGAGGAGCTCTCCGGAGTCACCTAGTGCAG,63600 fluorescence intensity (a.u.)
22,ATTTTATTGCCACATAAGCGCCACGTCAATGCCACGTGGGCGGAGTCACCTAGTGCAG,56000 fluorescence intensity (a.u.)
